# Assay outcomes: PubChem, The Scripps Research Institute Molecular Screening Center
# Rows were chosen to be rich in hits. Some 1.3% of all compounds tested hit in one or more screens of this group.
# LYPLA2 counter: counter-screen for PME1 inhibitors: inhibitors of human LYPLA2; inhibition, % at 5.9 µM; recombinant LYPLA2, FP-Rh probe fluorescence polarization; actives 0.38% (n = 320,000); AID 2177;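 active means inhibition above the screen-wide mean plus 3 SD, limit set per campaign, cut at about 26% in these data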;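 further: 0% = LYPLA2 with DMSO and 100% = wells lacking LYPLA2 enzyme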
# LYPLA1 counter: blocks human lysophospholipase 1, a PME1 counter-screen; O75608; recombinant LYPLA1, FP-Rh probe fluorescence polarization; inhibition, % at 5.9 µM; actives 0.16% (n = 320,000); AID 2174;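 active means inhibition above the mean of all tested compounds plus 3 SD, set per campaign, cut at about 14% in these data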;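 further: inhibitors block serine hydrolase probe labeling of LYPLA1 so polarization falls; 0% = enzyme with DMSO and 100% = wells lacking LYPLA1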
# PREPL inh: inhibitors of human prolyl oligopeptidase-like enzyme PREPL; recombinant PREPL, fluorescence polarization activity-based probe; actives 0.68% (n = 320,000); inhibition, % at 5.96 µM; in the data active means inhibition above about 43%;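 further: 0% = enzyme with DMSO and 100% = wells lacking enzyme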
# EBNA-1 inh: blocks EBNA-1 binding to DNA. EBNA-1 DNA binding, fluorescence polarization. AID 1950. inhibition, % at 14.8 µM. actives 0.34% (n = 300,000); in the data active means inhibition above about 28%
# ZTA counter: counter-screen for EBNA-1 inhibitors: inhibitors of Epstein-Barr virus ZTA | P03206 | ZTA-DNA binding, fluorescence polarization | inhibition, % at 11 µM | actives 0.15% (n = 320,000); in the data active means inhibition above about 33%
# EBNA-1 confirm: EBNA-1 (EBV) inhibition, confirmation; actives 35% (n = 830); shares compounds with EBNA-1 inh; inhibition, % at 14.8 µM; Recombinant EBNA-1 DBD, Cy5-DNA fluorescence polarization;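 active means mean inhibition across replicates above a set limit taken from the earlier primary screen, cut at about 28% in these data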;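 further: plate controls were EBNA-1 protein with DMSO for no effect and wells lacking EBNA-1 for full effect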
# ZTA DNA inh trip: counter-screen for EBNA-1 inhibitors: Epstein-Barr virus ZTA inhibitors, triplicate; shares compounds with EBNA-1 inh; Zta-ZRE DNA binding, Cy5 fluorescence polarization; inhibition, % at 11.1 µM; 830 tested, under 10 active;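 active means mean inhibition over triplicates above a set limit taken from the primary EBNA-1 screen, cut at about 37% in these data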;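 further: purified full length Zta protein with Cy5 labeled ZRE DNA probe; 0% = Zta with DMSO and 100% = wells lacking Zta protein; inhibitors lower polarization by freeing the labeled DNA probe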
# Active calls of the source: *; · = not tested or not shown; + = active, no number; ! = a repeat was not active.
SMILES,LYPLA2 counter,LYPLA1 counter,PREPL inh,EBNA-1 inh,ZTA counter,EBNA-1 confirm,ZTA DNA inh trip
CCc1ccc(NC(=O)CCC(=O)Nc2nnc(C(C)C)s2)cc1,0.8,2.3,2.6,40.1*,-2.3,10.1,-3.4
COC(=O)[C@H](Cc1ccccc1)NC(=O)O[C@H]1C(=O)c2ccc(OC)cc2O[C@@H]1c1ccc2c(c1)OCO2,4.6,-2.1,3.5,28.7*,-24.5,-0.2,2.1
CN1CC[C@]2(CCN3CCc4c(oc5ccccc45)[C@@H]3C2)N(C)C1=O,0.6,1.4,-7.5,-5.2,8.6,·,·
COc1ccc(-n2c(SCC(=O)NCCCN3CCCC3=O)nnc2C(C)N2CCCCC2)cc1 (stereo not drawn),-5.1,1.3,8.0,41.0*,-2.9,2.2,0.3
O=C(Nc1ccc(NC(=O)c2ccccc2O)cc1)Nc1ccc(F)cc1F,-9.0,-7.7,3.3,38.2*,-8.4,9.9,-9.3
COc1ccccc1C(=O)Nc1ccc(-c2nnn(CC(=O)NCc3ccco3)n2)cc1,-13.6,-7.4,-9.1,42.0*,3.0,51.9*,19.1
Cc1cc(NC(=O)C(C)SCC(=O)Nc2cc(C(F)(F)F)ccc2N2CCOCC2)no1 (stereo not drawn),6.5,2.7,9.7,7.4,-7.3,·,·
Cc1noc(C)c1C(=O)OCC(=O)C12CC3CC(CC(C3)C1)C2,2.1,4.0,3.8,0.8,-1.0,·,·
COc1ccc(NC(=O)c2ccc(OC(=S)N(C)c3ccc(OC)cc3)cc2)cc1,5.1,3.5,0.0,34.0*,12.8,18.6,8.1
Cc1ccc(OCCC(=O)OC(C)C(=O)NC2CC2)cc1 (stereo not drawn),5.5,0.3,2.6,-1.5,-3.9,·,·
COc1ccc(NC(=O)Nc2ccccc2F)cc1,1.9,-1.1,2.4,11.8,-2.1,·,·
CCCC1CCC(C(=O)Nn2c(C)nc3ccccc3c2=O)CC1 (stereo not drawn),3.2,-1.0,-32.0,-4.7,9.4,·,·
COc1ccccc1C(=O)Nc1nnc(-c2ccc(F)cc2)s1,-5.9,-5.1,-4.7,+,3.2,4.0,1.3
O=c1oc(-c2ccccc2)nc2sc3c(c12)CCC3,-2.3,-6.5,39.7,1.1,-8.3,·,·
Fc1ccccc1-c1nc(NCc2ccco2)c2ccccc2n1,-1.1,-6.1,0.8,-0.6,-27.1,·,·
Cc1ccc(C2CC(c3cccs3)=NN2C(=O)CSc2nc(=O)n3cc(C)ccc3n2)cc1 (stereo not drawn),-4.5,-6.2,3.1,41.5*,-3.8,1.7,7.5
CCOc1ccc(NC(=O)c2cc3cc4ccc(OC)cc4nc3o2)cc1,5.6,0.1,0.2,28.9*,2.7,45.4*,4.6
O=C(Cn1nnc(-c2ccccc2NC(=O)c2cccs2)n1)Nc1ccccc1,-18.0,-5.6,-11.6,27.6*,3.5,47.3*,2.4
CCOC(=O)c1cccc(NC(=O)COc2ccc([N+](=O)[O-])cc2)c1,4.3,0.3,-4.8,-1.6,9.5,·,·
N[C@@H](Cc1ccccc1)C(=O)N1CCC(C(=O)NCC(=O)NCC(=O)O)CC1,-8.0,-3.3,-4.0,7.8,8.0,·,·
Cc1ccc2c(c1)nnn2C1CCN(S(=O)(=O)c2ccc(C(=O)NC3CCCC3)cc2)CC1,6.8,1.9,-0.8,34.9*,16.8,35.6*,4.5
O=C(Cn1nnc(-c2ccccc2)n1)NCc1ccco1,2.4,1.2,2.4,-3.3,3.0,·,·
CCCCOc1ccc(CSc2nnc(C)n2N)cc1[N+](=O)[O-],12.4,1.6,3.9,-9.5,12.0,·,·
CC1(C)Cc2c(sc(NC(=O)C(=O)N3CCN(CCO)CC3)c2C(N)=O)CO1,0.0,0.6,-1.9,2.7,-3.3,·,·
Cn1c(CNC(=O)c2ccc(Cl)c(Cl)c2)nnc1SCC(=O)Nc1sc2c(c1C#N)CCCC2,-1.1,1.9,-8.0,30.9*,8.8,38.9*,-8.1
Cc1cc(NC(=O)COC(=O)c2oc3c(ccc4ccccc43)c2C)no1,-4.2,-1.0,-1.5,50.4*,16.8,55.6*,4.2
Cn1c(C(=O)N2CCN(c3nc4ccccc4s3)CC2)cc2sccc21,10.1,4.0,6.9,50.9*,6.6,30.8*,2.5
Cc1ccc(C(=O)COC(=O)c2ccc(-c3cnc4ccccc4n3)cc2)cc1C,-1.5,2.3,0.5,-6.8,-6.2,·,·
